Experimental findings from PubChem BioAssay (Tox21) are described below.

Assay [1] concerns the target Cytochrome P450 2C19 (Homo sapiens) (UniProt P33261). The experiment in a line: Cytochrome P450 Family 2 Subfamily C Member 19 (CYP2C19) small molecule antagonists: luciferase reporter qHTS assay (AID 1671197). For activity change, negative = inhibition: series mostly up to about 120 µM. Note: nearly all actives have a fitted effect of over 65% in size. Note: potency is the fitted concentration of half-maximal effect. In a few lines:
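Relative luminescence units recorded 20 min after the detection reagent stopped a 1 h, 37C CYP2C19 reaction on proluciferin substrate, which was started by NADPH regeneration following 10 min room-temperature compound preincubation; ketoconazole positive control.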
On the technique in general: In a reporter assay the amount or activity of a reporter protein is the signal.

The target in assay [2] is Cytochrome P450 2C9 (Homo sapiens) (UniProt P11712). Nature of the assay: Cytochrome P450 Family 2 Subfamily C Member 9 (CYP2C9) small molecule antagonists: luciferase reporter qHTS assay (AID 1671198). For activity change, negative = inhibition: series mostly up to about 120 µM. Note: nearly all actives have a fitted effect of over 50% in size. Note: potency is the fitted concentration of half-maximal effect. In a few lines: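 P450-Glo proluciferin substrate with CYP2C9 enzyme; 10 min RT preincubation, then NADPH regeneration 1 h at 37C; luciferin detection reagent 20 min RT, luminescence in relative luminescence units.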
Sequence of Cytochrome P450 2C9 (Homo sapiens) (P11712 whole entry, looked up): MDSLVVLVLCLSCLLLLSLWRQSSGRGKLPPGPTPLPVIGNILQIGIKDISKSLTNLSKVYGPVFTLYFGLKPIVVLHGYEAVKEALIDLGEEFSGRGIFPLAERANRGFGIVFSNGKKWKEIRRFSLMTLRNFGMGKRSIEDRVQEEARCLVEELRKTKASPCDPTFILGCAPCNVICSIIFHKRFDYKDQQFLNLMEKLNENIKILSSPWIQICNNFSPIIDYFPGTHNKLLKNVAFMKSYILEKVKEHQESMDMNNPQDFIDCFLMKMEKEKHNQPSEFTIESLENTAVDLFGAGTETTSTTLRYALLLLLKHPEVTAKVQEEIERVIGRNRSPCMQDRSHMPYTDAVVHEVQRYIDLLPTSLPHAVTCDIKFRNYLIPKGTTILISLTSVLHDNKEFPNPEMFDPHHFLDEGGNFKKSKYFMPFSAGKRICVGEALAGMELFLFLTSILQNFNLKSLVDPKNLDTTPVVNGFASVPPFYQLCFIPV

Assay [3] concerns the target Cytochrome P450 1A2 (Homo sapiens) (UniProt P05177). The experiment in a line: Cytochrome P450 Family 1 Subfamily A Member 2 (CYP1A2) small molecule antagonists: luciferase reporter qHTS assay (AID 1671199). For activity change, negative = inhibition: series mostly up to about 120 µM. Note: nearly all actives have a fitted effect of over 50% in size. Note: potency is the fitted concentration of half-maximal effect. Summed up:
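Inhibition of CYP1A2 conversion of proluciferin to luciferin, detected by luminescence. Reaction run 1 h at room temperature with NADPH regeneration after brief compound preincubation.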

Assay [4] addresses Cytochrome P450 3A4 (Homo sapiens) (UniProt P08684). The experiment in a line: Cytochrome P450 Family 3 Subfamily A Member 4 (CYP3A4) small molecule antagonists: luciferase reporter qHTS assay (AID 1671201). For activity change, negative = inhibition: series mostly up to about 120 µM. Note: nearly all actives have a fitted effect of over 50% in size. Note: potency is the fitted concentration of half-maximal effect. In a few lines:
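Enzyme and proluciferin substrate are mixed with test chemicals for 10 min, then NADPH regeneration system drives turnover for 1 h at room temperature. A detection reagent halts the reaction; luminescence after 20 min gives relative activity.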

For assay [5], the target named is Voltage-gated inwardly rectifying potassium channel KCNH2 (Homo sapiens) (UniProt Q12809). Nature of the assay: Human Ether-a-go-go-Related Gene (hERG) channel small molecule antagonists: fluorescence cell-based qHTS assay (AID 1671200).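 For activity change, negative = inhibition: hERG-expressing U2OS cells given a thallium stimulus after FluxOR II dye loading; series mostly up to about 77 µM.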 Note: nearly all actives have a fitted effect of over 50% in size. Note: potency is the fitted concentration of half-maximal effect. In a few lines:
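First, 1000 cells per well are seeded and cultured overnight at 37 C. Next, FluxOR II dye is loaded for 1 h at room temperature, protected from light. After 10 more minutes, stimulus is added and fluorescence is read.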
(Block of hERG is tested as a sign of cardiac risk.)

Assay [6] concerns the target Cytochrome P450 2D6 (Homo sapiens) (UniProt P10635). The experiment in a line: Cytochrome P450 Family 2 Subfamily D Member 6 (CYP2D6) small molecule antagonists: luciferase reporter qHTS assay (AID 1671196). In a few lines: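 P450-Glo format: CYP2D6 converts a proluciferin substrate to luciferin in an NADPH-driven reaction lasting 1 h at room temperature. Light output, proportional to CYP2D6 activity, reflects interference by test chemicals.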

Inconclusive results are not listed. Values without a mark were called inactive. Calls of active or inactive are those of the source. Calls come from the whole dose curve; as a rule, active = well fitted curve in the direction sought with a large enough effect in the repeat runs; inconclusive = weak or mixed curves; inactive = no such curve, though single readings can be large; an effect the other way counts as inactive or inconclusive.
% is set by controls: 0 for no effect and ±100 for the full control effect.

Sequence of Cytochrome P450 2C19 (Homo sapiens) (P33261 whole entry, looked up): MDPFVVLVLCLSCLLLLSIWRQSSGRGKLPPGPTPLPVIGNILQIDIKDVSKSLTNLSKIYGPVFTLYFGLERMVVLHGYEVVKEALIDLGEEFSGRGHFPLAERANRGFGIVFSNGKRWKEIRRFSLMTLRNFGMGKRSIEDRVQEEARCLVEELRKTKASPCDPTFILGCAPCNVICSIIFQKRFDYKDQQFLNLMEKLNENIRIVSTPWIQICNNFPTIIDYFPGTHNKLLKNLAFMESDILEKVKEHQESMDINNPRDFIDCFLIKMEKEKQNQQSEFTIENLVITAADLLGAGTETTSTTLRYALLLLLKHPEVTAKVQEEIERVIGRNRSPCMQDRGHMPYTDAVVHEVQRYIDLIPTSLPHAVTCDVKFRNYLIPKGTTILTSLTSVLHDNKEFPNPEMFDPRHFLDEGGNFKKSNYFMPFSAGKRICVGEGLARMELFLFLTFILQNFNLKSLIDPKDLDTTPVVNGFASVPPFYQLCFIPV
Sequence of Cytochrome P450 3A4 (Homo sapiens) (P08684 whole entry, looked up): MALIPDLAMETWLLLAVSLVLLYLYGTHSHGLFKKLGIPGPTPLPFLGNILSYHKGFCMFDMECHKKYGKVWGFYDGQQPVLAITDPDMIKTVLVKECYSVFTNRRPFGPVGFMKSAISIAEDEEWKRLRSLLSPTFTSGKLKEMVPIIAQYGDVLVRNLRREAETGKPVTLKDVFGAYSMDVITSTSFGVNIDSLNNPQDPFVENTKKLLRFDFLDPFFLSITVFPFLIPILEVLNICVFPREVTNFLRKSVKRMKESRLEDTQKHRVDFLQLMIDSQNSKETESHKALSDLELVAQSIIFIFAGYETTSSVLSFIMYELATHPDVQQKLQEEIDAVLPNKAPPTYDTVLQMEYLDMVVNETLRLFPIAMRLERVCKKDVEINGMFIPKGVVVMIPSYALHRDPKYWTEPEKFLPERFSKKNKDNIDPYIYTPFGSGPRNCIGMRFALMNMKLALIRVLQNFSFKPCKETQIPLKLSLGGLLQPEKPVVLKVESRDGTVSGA
Sequence of Cytochrome P450 1A2 (Homo sapiens) (P05177 whole entry, looked up): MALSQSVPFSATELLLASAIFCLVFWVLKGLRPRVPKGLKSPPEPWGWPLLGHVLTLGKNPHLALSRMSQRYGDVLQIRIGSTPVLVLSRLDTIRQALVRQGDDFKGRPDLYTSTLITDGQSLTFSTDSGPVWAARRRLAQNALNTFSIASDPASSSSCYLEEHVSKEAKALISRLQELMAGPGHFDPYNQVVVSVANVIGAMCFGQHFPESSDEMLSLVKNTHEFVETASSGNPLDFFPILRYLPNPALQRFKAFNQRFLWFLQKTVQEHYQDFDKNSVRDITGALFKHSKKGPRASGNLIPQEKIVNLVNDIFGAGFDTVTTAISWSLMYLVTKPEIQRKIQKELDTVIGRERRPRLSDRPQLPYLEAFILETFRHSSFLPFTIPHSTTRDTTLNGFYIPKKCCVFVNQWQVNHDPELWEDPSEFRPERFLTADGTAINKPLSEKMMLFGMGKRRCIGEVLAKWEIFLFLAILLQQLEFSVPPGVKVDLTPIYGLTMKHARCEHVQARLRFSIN
Sequence of Voltage-gated inwardly rectifying potassium channel KCNH2 (Homo sapiens) (Q12809 whole entry, looked up): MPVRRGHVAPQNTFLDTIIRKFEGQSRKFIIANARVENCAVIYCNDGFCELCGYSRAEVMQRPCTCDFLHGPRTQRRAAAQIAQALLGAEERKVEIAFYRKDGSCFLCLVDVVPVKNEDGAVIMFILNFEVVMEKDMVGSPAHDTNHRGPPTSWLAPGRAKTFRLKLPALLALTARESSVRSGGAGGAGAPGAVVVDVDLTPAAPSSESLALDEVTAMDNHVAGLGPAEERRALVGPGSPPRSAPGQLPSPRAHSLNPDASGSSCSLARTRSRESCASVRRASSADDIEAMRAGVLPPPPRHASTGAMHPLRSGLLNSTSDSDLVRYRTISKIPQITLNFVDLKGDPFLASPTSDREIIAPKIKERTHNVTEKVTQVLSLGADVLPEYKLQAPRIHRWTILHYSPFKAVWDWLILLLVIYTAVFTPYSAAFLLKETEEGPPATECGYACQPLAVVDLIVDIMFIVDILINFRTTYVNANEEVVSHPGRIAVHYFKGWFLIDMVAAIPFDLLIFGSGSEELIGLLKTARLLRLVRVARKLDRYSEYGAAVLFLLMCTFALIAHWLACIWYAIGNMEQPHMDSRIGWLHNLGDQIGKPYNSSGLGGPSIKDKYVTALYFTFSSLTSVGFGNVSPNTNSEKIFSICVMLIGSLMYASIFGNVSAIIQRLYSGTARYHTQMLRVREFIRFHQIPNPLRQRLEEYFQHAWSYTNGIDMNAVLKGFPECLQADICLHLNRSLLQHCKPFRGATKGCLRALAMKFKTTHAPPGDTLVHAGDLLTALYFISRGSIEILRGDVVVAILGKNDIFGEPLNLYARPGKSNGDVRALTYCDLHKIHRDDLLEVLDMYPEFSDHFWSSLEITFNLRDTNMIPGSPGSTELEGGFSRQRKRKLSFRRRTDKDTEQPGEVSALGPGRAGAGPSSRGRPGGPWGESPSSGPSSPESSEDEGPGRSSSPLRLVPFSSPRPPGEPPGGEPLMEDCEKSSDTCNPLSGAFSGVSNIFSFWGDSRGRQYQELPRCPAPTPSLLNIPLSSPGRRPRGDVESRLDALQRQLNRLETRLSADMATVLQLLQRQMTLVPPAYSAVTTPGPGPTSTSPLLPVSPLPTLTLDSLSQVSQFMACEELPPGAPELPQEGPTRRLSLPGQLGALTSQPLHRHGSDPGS
Sequence of Cytochrome P450 2D6 (Homo sapiens) (P10635 whole entry, looked up): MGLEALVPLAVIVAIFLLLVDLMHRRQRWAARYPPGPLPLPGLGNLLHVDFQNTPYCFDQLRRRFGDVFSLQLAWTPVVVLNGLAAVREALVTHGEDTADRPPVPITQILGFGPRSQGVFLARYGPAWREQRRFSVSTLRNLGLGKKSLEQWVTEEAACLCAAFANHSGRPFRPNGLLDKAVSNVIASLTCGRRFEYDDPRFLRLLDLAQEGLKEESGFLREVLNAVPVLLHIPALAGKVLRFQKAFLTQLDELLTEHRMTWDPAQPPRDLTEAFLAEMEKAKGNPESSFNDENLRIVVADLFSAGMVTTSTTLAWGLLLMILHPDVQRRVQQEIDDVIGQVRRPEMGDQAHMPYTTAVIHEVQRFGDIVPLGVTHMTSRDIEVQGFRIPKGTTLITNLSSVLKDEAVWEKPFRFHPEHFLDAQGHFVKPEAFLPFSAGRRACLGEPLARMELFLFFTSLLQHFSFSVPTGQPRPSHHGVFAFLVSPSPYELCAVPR

For `Cc1ccc(S(=O)(=O)C(I)I)cc1`, the Potency in assay [1] was 1.59 µM (active); in assay [2], 1.12 µM (active); in assay [3], 31.7 µM (active); in assay [4], 39.9 µM (active).

With `CC(C)(C)C1=CC(=O)C(C(C)(C)C)=CC1=O`, the Potency in assay [2] was 15.5 µM (active). Besides, the Potency result in assay [5] and in assay [4] was “inactive” each time.

Turning to `CC(O)(c1ccc(Cl)cc1)c1ccc(Cl)cc1`, the Potency in assay [1] was 0.113 µM (active); in assay [2], 7.96 µM (active); in assay [3], 31.7 µM (active); in assay [5], 49 µM (active). Besides, in assay [4], the Potency result is “inactive”.

On to `C1=CCCC1`, for which the Potency entry in assay [1], in assay [2], in assay [3], in assay [5] and in assay [4] was “inactive” each time.

In the case of `Nc1cccnc1N`, the Potency entry in assay [2], in assay [5] and in assay [4] was “inactive” each time.

For the compound `Cc1ccc2sc3cccc(C)c3c2c1`, the Potency entry in assay [1], in assay [2], in assay [5] and in assay [4] was “inactive” throughout.

For the compound `CSc1nnc(C(C)(C)C)c(=O)[nH]1`, the Potency in assay [2] was 35.6 µM (active). Also, the Potency result in assay [3], in assay [5] and in assay [4] was “inactive” throughout.

As for `CC(C)=CCC[C@H](C)CC=O`, the Potency entry in assay [5] is “inactive”.

Take `COc1cc2ncnc(Nc3cccc(Cl)c3)c2cc1OC`: in assay [5], the activity change, negative = inhibition was 7% [at 15.8 µM].

Take `CCC1(C)C(=O)N(Cl)C(=O)N1Cl` (stereo not drawn): the Potency entry in assay [1], in assay [2], in assay [5] and in assay [4] was “inactive” throughout.

On to `CC(C)(C)c1ccc(OC2CCCCC2O)cc1` (stereo not drawn), for which the Potency was 31.7 µM (active) in assay [1], 35.6 µM (active) in assay [2] and 35.6 µM (active) in assay [3]. In addition, in assay [5], the Potency result is “inactive”.

Take `Cc1cc(F)ccc1-c1cc(N2CC[C@@H](O)[C@H]2CO)ncc1N(C)C(=O)C(C)(C)c1cc(C(F)(F)F)cc(C(F)(F)F)c1`: the Potency in assay [2] was 22.1 µM (active); in assay [4] it was 3.12 µM (active). Besides, the Potency result in assay [5] was “inactive”.

As for `Cc1cc(Br)ccc1NC(=O)CCl`, the figures for the Potency in assay [1], in assay [2] and in assay [3] were 79.6 µM (active), 39.9 µM (active) and 11.2 µM (active), respectively. Also, the Potency result in assay [5] and in assay [4] was “inactive” throughout.

Consider `CCCCCCCC/C=C\CCCCCCCC(=O)N(CCO)CCO`, for which the Potency in assay [2] is 14.1 µM (active); in assay [4], 15.8 µM (active).

For `CCCCCc1ccc(O)cc1`, the Potency in assay [1] was 22.4 µM (active); in assay [2], 63.3 µM (active). Besides, the Potency entry in assay [5] and in assay [4] was “inactive” in each case.

Regarding `CC(C)C(=O)C(C)C`, the Potency entry in assay [1], in assay [2], in assay [5] and in assay [4] was “inactive” in each case.

Turning to `CCCCCCCCCCCC(=O)Cl`, the Potency result in assay [6], in assay [5] and in assay [4] was “inactive” each time.

Turning to `CC1CCC(C(C)(C)O)CC1` (stereo not drawn), the Potency entry in assay [1], in assay [2], in assay [3], in assay [5] and in assay [4] was “inactive” throughout.

Turning to `ClC(c1ccccc1)(c1ccccc1)c1ccccc1`, the Potency is 0.224 µM (active) in assay [1] and 1.59 µM (active) in assay [2]. Also, the Potency entry in assay [3], in assay [5] and in assay [4] was “inactive” in each case.

With `CCN(CC)c1ccc2c(c1)Oc1cc(N(CC)CC)ccc1C21OC(=O)c2ccccc21`, the Potency in assay [1] is 38.9 µM (active); in assay [2], 15.5 µM (active); in assay [4], 11 µM (active). Moreover, in assay [5], the Potency entry was “inactive”.

As for `Cc1ccc(Cl)c(N)c1Cl`, the Potency entry in assay [1], in assay [2], in assay [5] and in assay [4] was “inactive” throughout.

Turning to `CN1CC[C@H](c2c(O)cc(O)c3c(=O)cc(-c4ccccc4Cl)oc23)[C@H](O)C1`, the Potency result in assay [1], in assay [3] and in assay [4] was “inactive” in each case.

Turning to `Nc1ccc(Oc2cccc(Oc3ccc(N)cc3)c2)cc1`, the Potency in assay [2] and in assay [4] was 6.33 µM (active) throughout. Further, the Potency result in assay [3] and in assay [5] was “inactive” throughout.

As to `CC1=C(/C=C/C(C)=C/C=C/C(C)=C\C(=O)O)C(C)(C)CCC1`, the Potency in assay [1] was 40 µM (active); in assay [2], 40 µM (active); in assay [3], 40 µM (active); in assay [4], 22.5 µM (active).

Take `Cc1ccc2nc(-c3ccc(N)cc3)sc2c1S(=O)(=O)O`: the figures for the Potency in assay [1] and in assay [2] were 22.1 µM (active) and 15.7 µM (active), respectively. The Potency result in assay [5] and in assay [4] was “inactive” throughout.

For the compound `C=Cc1ccc(O)c(OC)c1`, the Potency is 31.7 µM (active) in assay [2], 35.6 µM (active) in assay [3] and 20 µM (active) in assay [4]. Besides, the Potency entry in assay [5] was “inactive”.

Turning to `Oc1ccc(C2(c3ccc(O)c(C4CCCCC4)c3)CCCCC2)cc1C1CCCCC1`, the Potency in assay [1] was 8.94 µM (active); in assay [2] it was 2.52 µM (active); in assay [4] it was 14.2 µM (active). For the same compound, in assay [5], the Potency entry is “inactive”.

For the compound `COc1cc([C@@H]2c3cc4c(cc3[C@@H](O[C@@H]3O[C@@H]5CO[C@@H](C)O[C@H]5[C@H](O)[C@H]3O)[C@H]3COC(=O)[C@H]23)OCO4)cc(OC)c1O`, the Potency result in assay [5] was “inactive”.

For the compound `CC(C)=NNC(N)=S`, the Potency entry in assay [2], in assay [5] and in assay [4] was “inactive” each time. In assay [3], the Potency was 71 µM (active).

Turning to `S=C1NC=NC2N=CNC12` (stereo not drawn), the Potency was 25.2 µM (active) in assay [1] and 39.9 µM (active) in assay [2]. In addition, the Potency entry in assay [5] and in assay [4] was “inactive” in each case.

For `CCc1cccc(C)c1N(C(=O)C(=O)O)C(C)COC` (stereo not drawn), the Potency entry in assay [1], in assay [5] and in assay [4] was “inactive” each time.

Take `O=S(=O)(c1ccc(OCc2ccccc2)cc1)c1ccccc1O`: the Potency in assay [2] is 39.9 µM (active). Moreover, the Potency entry in assay [5] and in assay [4] was “inactive” each time.

With `COc1cc(OC)nc(NC(=O)NS(=O)(=O)Nc2ccccc2C(=O)N(C)C)n1`, the Potency in assay [1] was 39.9 µM (active); in assay [2] it was 31.7 µM (active). Further, the Potency result in assay [5] was “inactive”.

Regarding `O=c1[nH]cccc1O`, the Potency result in assay [3], in assay [5] and in assay [4] was “inactive” each time.

As for `COc1ccc(OC)c(N=Nc2c(O)ccc3ccccc23)c1`, the Potency was 10 µM (active) in assay [1], 6.33 µM (active) in assay [2], 0.894 µM (active) in assay [3] and 2.83 µM (active) in assay [4]. Also, the Potency entry in assay [5] is “inactive”.

Consider `CCN(CC)c1ccc(N=Nc2ccccc2)cc1`, for which the values for the Potency in assay [1], in assay [2] and in assay [3] were 20 µM (active), 10 µM (active) and 11.2 µM (active), respectively. The Potency result in assay [5] was “inactive”.

In the case of `CCCCCCCCc1ccc(Nc2ccc(CCCCCCCC)cc2)cc1`, the Potency result in assay [6], in assay [5] and in assay [4] was “inactive” each time.
